# Compound activity as filed in PubChem BioAssay.
# GAA inhib – blocks human lysosomal alpha-glucosidase. hit rate 0.005% among 200,000. AID 1466. purified human GAA, 4-MU-alpha-glucoside fluorescence. Potency, µM (highest dose often 76.9 µM), for inactives: top-dose activity change, negative = inhibition, actives largely listed as inhibitors. P10253;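 also: plate controls were uninhibited enzyme wells for no effect and no-enzyme background for full effect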
#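 Enzyme (4 nM final) mixed with compound (up to 77 uM), then 4-MU-alpha-D-pyranoside (400 uM final) added; 20 min at room temperature, pH 5.0. Reaction stopped at pH 10, fluorescence read, AC50 derived by Hill fit.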
# GAA spleen mod – inhibitors or activators of human alpha-glucosidase in spleen homogenate | P10253 | human spleen homogenate, 4-MU-alpha-glucoside fluorescence | Potency, µM (doses to about 79.9 µM), without a hit: at the top dose activity change, negative = inhibition, most hits filed as inhibitors | hit rate 0.006% among 240,000;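 also: 0% = enzyme with vehicle and -100% = no enzyme basal signal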
#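 AC50 values come from Hill-equation fits of concentration-response data, normalized to no-enzyme and full-activity controls. Enzyme source: 1 ug human spleen homogenate; 1 mM fluorogenic 4-MU glucoside, pH 5.0 citrate buffer, 37 C, 40 min.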
# N370S GC mod – inhibitors or activators of N370S glucocerebrosidase for Gaucher disease; P04062; N370S GC spleen homogenate, 4MU-glucoside fluorescence; Potency, µM (top dose mostly 59.4 µM), for inactives: at the highest dose activity change, negative = inhibition, usual class: inhibitors; hit rate 0.092% among 330,000;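 also: 0% = full enzyme activity and -100% = no enzyme basal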
# GAA glycogen mod – inhibitors or activators of human alpha-glucosidase glycogen cleavage | hit rate 0.38% among 300,000 | Potency, µM (doses to about 76.4 µM), without a hit: top-dose activity change, negative = inhibition, actives largely listed as inhibitors | recombinant GAA, glycogen substrate, Amplex Red glucose oxidase fluorescence | P10253 | AID 2100;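 also: 0% = full enzyme reaction and -100% = no-enzyme basal signal; the screen sought inhibitors and activators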
#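 Recombinant enzyme (4 nM final) with compounds titrated up to 77 uM and bovine liver glycogen (30 ug) in citrate pH 5.0, 0.01% Tween-20, 37 C 40 min. Released glucose detected by Amplex Red/glucose oxidase (Ex 573/Em 610); AC50 from Hill fits.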
# LMNA splice mod – changes lamin A minigene splicing in HeLa cells. HeLa LMNA splicing GFP/RFP minigene ratio, 48 h. Potency, µM (highest dose often 46.1 µM), without a hit: at the highest dose ratio change, negative = inhibition, usual class: inhibitors. hit rate 0.01% among 200,000. AID 1487; active = well fitted inhibition curve with a large enough effect in the signal ratio, with a control signal flat, not every such curve was filed as active; inconclusive = small, poorly fitted or top-dose-only effect, or effect the other way, or a change in a side signal; the % refers to the signal ratio
#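 S3 HeLa stable clones carrying a lamin A-EGFP splicing minigene plus DsRed2 were seeded at 600 cells/well in Opti-MEM with 2% FBS, pin-dosed and incubated 48 h at 37°C. Acumen cytometry (488 nm) gave the GFP/RFP total-intensity ratio.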
# Numbers without * were called inactive; ? = inconclusive; · = no result shown; [ ] = remark or other dose. Rows were chosen to be rich in hits. Some 0.41% of all compounds tested hit in one or more screens of this group. Unless noted, calls follow the shape of the dose curve; as a rule, active = well fitted curve in the direction sought with a large enough effect; inconclusive = small, poorly fitted or top-dose-only effect, or another doubt; inactive = no such curve, though single readings can be large; an effect the other way counts as inactive or inconclusive. Unless noted, % is scaled to controls: 0 for no effect and ±100 for the full control effect; potency is read from the fitted curve at half-maximal effect.
SMILES,GAA inhib,GAA spleen mod,N370S GC mod,GAA glycogen mod,LMNA splice mod
COCCNc1nc(C)nc2c1nc(-c1ccccc1)n2CCN(C)C,·,2.3%,2.3%,·,·
CC(=O)Nc1sc2c(c1C(c1ccccn1)N1CCN(C)CC1)CCCC2 (centres undefined),0.5%,0.7%,-5.8%,-7.2%,·
CCOc1ccc(Nc2nc(Cc3nnc(SCC(=O)O)o3)cs2)cc1,8.3%,-4.4%,-11.3%,14.1µM*,-1.8%
CC(C)c1ccc(O)c(N)c1,2.4%,-7.5%,-0.3%,10µM*,-8.4%
COc1cc(C(=O)NCC(c2cccs2)S(=O)(=O)c2ccc(F)cc2)cc(OC)c1OC (centres undefined),·,·,·,·,-3.0%[46 µM]
CCCCc1cc(=O)oc2cc(OC(C)C(=O)NCCN3CCOCC3)c(Cl)cc12 (centres undefined),·,·,20µM*,·,·
CC(N)(Cc1ccc(O)c(O)c1)C(=O)O (centres undefined),·,-4.7%,-1.0%,·,-17.8%
CCCc1cc(=O)[nH]c(Nc2ccc(O)cc2C)n1,·,·,·,10µM*,·
Cc1ccc(-c2nc3ncccn3c2Nc2ccccc2C)o1,-6.3%,-3.9%,-11.4%,?,?
O=C(/C=C\c1ccc(O)c(O)c1)O[C@@H]1C[C@](O)(C(=O)O)C[C@@H](O)[C@@H]1O,·,1.6%[29.1 µM],-8.3%[21.6 µM],·,-10.8%
Oc1ccc(N2CCN(Cc3nc4ccccc4[nH]3)CC2)cc1,·,·,-2.7%,8.91µM*,·
O=C(O)c1cc(NCc2ccc3c(c2)OCO3)ccc1N1CCOCC1,-0.5%,5.0%,-9.4%,4.97µM*,3.8%
COc1cccc(CNS(=O)(=O)c2ccc(N3CCCCS3(=O)=O)cc2)c1,·,·,·,·,0.7%[46 µM]
COCCn1c(NC(=S)NC(=O)C2CC2)cc(=O)[nH]c1=O,5.7%,7.5%,-1.7%,31.4µM*,?
OC[C@@H]1OC(O)[C@H](O)[C@H](O)[C@H]1O (some centres undefined),·,8.9%,3.9%,·,·
O=C(CSc1cn(CCNC(=O)c2cccc(C(F)(F)F)c2)c2ccccc12)Nc1ccc2c(c1)OCCO2,·,·,·,35.5µM*,·
COc1ccc(NC(=S)N2CCCC(c3nc4ccc(C)cc4[nH]3)C2)c(OC)c1 (centres undefined),-4.7%,1.1%,13.5%,15.7µM*,·
O=C(O)c1ccccc1Nc1ccc(CCc2ccc(Cl)c(Cl)c2)cc1,·,-2.7%,-2.3%,·,·
COC(=O)[C@H](Cc1ccccc1)NC(=O)O[C@@H]1C(=O)c2cc(OC)ccc2O[C@H]1c1cccc(OC)c1,·,0.1%,-5.2%,·,·
CC1(C)Nc2ccc(O)cc2-c2c1ssc2=S,1.8%,3.8%,-10.8%,39.8µM*,-0.1%
COc1cc(-c2oc3cc(O)cc(O)c3c(=O)c2O[C@@H]2O[C@H](CO)[C@@H](O)[C@H](O)[C@H]2O)ccc1O,·,-1.1%,-4.3%,·,·
CSCC[C@H](NC(=O)[C@@H]1CCCN1C(=O)[C@H](CCCN=C(N)N)NC(=O)[C@H](CC(C)C)NC(=O)[C@@H]1CCCN1C(=O)[C@@H](NC(=O)[C@@H](N)CCC(N)=O)C(C)C)C(=O)N[C@H](C(=O)N[C@@H](Cc1ccc(O)cc1)C(=O)N[C@@H](CCCCN)C(=O)O)[C@@H](C)O,·,6.2%,-16.5%,·,·
Oc1ccc(Cl)cc1N=Cc1sc2ccccc2c1Cl,5.3%,10.2%,-15.2%,2.82µM*,·
O=C(O)[C@H](Cc1c[nH]c2ccccc12)N1C(=O)C2=CCCC=C2C1=O,·,-1.4%,-4.0%,·,·
Cc1cc(C)cc(Nc2nc3c(S(=O)(=O)c4cccc(Cl)c4)nnn3c3ccsc23)c1,·,·,·,39.8µM*,·
SMILES,GAA inhib,GAA spleen mod,N370S GC mod,GAA glycogen mod,LMNA splice mod
O=C(/C=C/c1ccc(O)c(O)c1)OC1C(O)CC(OC(=O)/C=C/c2ccc(O)c(O)c2)(C(=O)O)CC1O (centres undefined),-9.8%,-2.0%,-20.9%,1.76µM*,·
O=C(Cn1c(=O)n(Cc2ccco2)c(=O)c2sc3ccccc3c21)Nc1ccc(F)cc1F,·,·,·,-12.8%[76.3 µM],·
CCc1cccc(NC(=O)Nc2cccs2)c1,0.6%,1.9%,2.3%,28.2µM*,-14.4%
Cc1cc(Cl)ccc1OCC(=O)Nc1ccccc1C(=O)N1CCOCC1,·,·,-13.3%,-10.5%[76.3 µM],·
C=CCC1(C)OC=Cc2nc3cc(Cl)c(Cl)cc3nc21 (centres undefined),·,0.3%[17.4 µM],6.0%[12.8 µM],·,·
O=C1c2ccccc2C(=O)N1Cc1cc(Cl)c(O)c([N+](=O)[O-])c1,·,·,-6.5%,-0.4%,·
CCN1C(C)=C(C(=O)OC(C)C)C(c2ccccc2Cl)C(C(=O)O)=C1C(=O)O (centres undefined),·,-11.0%,-15.1%,·,·
COc1ccc(C(=O)COC(=O)C2CC3CCCC(C2)C3=O)cc1Br (centres undefined),·,·,-0.4%,·,·
Nc1cc(CN2C(=O)c3ccccc3C2=O)cc(Cl)c1O,-6.0%,1.5%,-8.0%,7.94µM*,-11.9%
Cc1ccccc1N1C(=O)CC(N(O)c2ccccc2)C1=O (centres undefined),-0.4%,-2.3%,-12.2%,3.95µM*,0.5%
Cc1cc(NC(=O)CN2CCN(c3ccccc3O)CC2)no1,-1.7%,-3.0%,7.1%,12.6µM*,-8.1%
CCc1ccc(N2CCN(C(=O)c3ccc4c(c3)OCO4)CC2)cc1,·,·,-7.1%,-1.1%[76.3 µM],·
CC(=O)C[C@H](c1ccccc1)c1c(O)c2ccccc2oc1=O,·,-1.3%,-14.1%,·,·
CCC(C)c1ccccc1O (centres undefined),·,-8.7%,-4.3%,·,·
COc1cccc(CNS(=O)(=O)c2ccc(S(=O)(=O)N3CCCC3)cc2)c1,1.2%,0.7%,7.1%,5.01µM*,·
COc1ccccc1N(O)C1CC(=O)N(c2ccc(F)cc2)C1=O (centres undefined),2.2%,-5.1%,-5.2%,17.8µM*,-9.7%
C#CCOCCOCCOCCNc1nc(N2CCN(C(=O)CCCCCCCCCCNC(=O)[C@H](CCCCN)n3cc(C)nn3)CC2)nc(N2CCN(C(=O)CCCCCCCCCCNC(=O)[C@@H]([C@H](C)CC)n3cc(CCCCCN)nn3)CC2)n1,·,·,17.8µM*,·,·
Cn1c(SCC(=O)c2ccc(O)c(O)c2)nnc1-c1cccs1,·,5.0%,16.7%,?,·
